# Sampled rows, rich in hits. Any-hit rate of the full collection: about 5.4%.
# SKKanGAS inh: SKKanGAS growth inhibition | inhibition, % at 7.5 µM | S. pyogenes SKKanGAS, kanamycin growth, BacTiter-Glo, 6 h | 1.3% of 300,000 active;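 active = mean replicate score, as percent of positive control median, at least 50; inconclusive = mean below 50 but one replicate at or above 50; inactive = mean and every replicate below 50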;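 also: strain carries kanamycin resistance gene driven by streptokinase promoter and grows in 40 µg/ml kanamycin; loss of luminescence reflects streptokinase promoter inhibition or plain growth inhibition; 0% = median of DMSO wells and 100% = positive control at its reference dose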
# Mdm2-MdmX inh: disrupts the human Mdm2-MdmX interaction; O15151+Q00987; SaOS-2 split-luciferase Mdm2/MdmX complementation, luminescence; inhibition, % at 8 µM; 3% of 330,000 active;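 active = inhibition of at least 50% at 8 µM in the primary screen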
# Beta apoptosis: blocks beta cell apoptosis | INS-1E cytokine-induced death, ATP luminescence, 48 h; percent of positive-control rescue, neutral wells zero | protection from apoptosis, % (test concentration not listed) | 0.8% of 300,000 active;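 active = Every replicate reaches about 75%, or at least half do and their mean reaches it too, limit read from the data; inconclusive = At least half of replicates reach the limit but their mean does not; inactive = Under half of replicates reach the limit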;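 also: 0% = cytokine-treated negative control wells and 100% = positive control rescue; higher means more ATP so stronger rescue from cytokine killing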
# MPTP inh: permeability transition pore inhibition | isolated mouse mitochondria, Ca2+ swelling absorbance, 30 min | inhibition, % at 10 µM | 1.4% of 360,000 active | AID 602449;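 active = inhibition of 50% or more, scaled per plate between neutral and stimulator controls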;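 also: 0% = DMSO wells given calcium and 100% = 1 mM EGTA wells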
# CSC inhib: blocks cancer stem cells | 1.1% of 300,000 active | cancer stem cell-like cells viability, luminescence | AID 2717 | inhibition, % at 7.5 µM; in the data active = inhibition above about 75%; inconclusive = no clear call, values can overlap the other calls; tested in HMLE shEcad cells
# Calb FLC: affects C. albicans growth with fluconazole; C. albicans CaCi-2 (fluconazole-resistant clinical isolate) + fluconazole, Alamar Blue growth, 48 h; growth inhibition, % (no concentration beside the values); 0.57% of 300,000 active; AID 1979;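 active = growth inhibition above about 58% in most replicates, limit read from the data, passing the limit was not always enough; inconclusive = exactly half the replicates above a set limit; inactive = most replicates below a set limit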;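 also: all wells also contain fluconazole at 8 µg/ml as a sub-toxic cotreatment; 0% = median of DMSO wells and 100% = median of geldanamycin control wells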
# An asterisk follows results filed as active; ? = inconclusive; . = no result shown.
SMILES,SKKanGAS inh,Mdm2-MdmX inh,Beta apoptosis,MPTP inh,CSC inhib,Calb FLC
CCC(C)NC(=O)c1ccc2nc(Cc3ccc(OC)cc3)oc2c1 (configuration not stated),-4,14,.,0,-9,3
COc1cnc(-c2ccccn2)nc1Oc1ccccc1Cl,71*,-21,11,0,-14,-15
Cc1ccc(C)c(SCC(=O)Nc2cccnc2Cl)c1,14,-7,0,-2,.,123*
COc1ccc(CCNC(=O)C2CCCN(S(C)(=O)=O)C2)cc1 (configuration not stated),-5,9,-1,-1,-8,9
CN1CC(c2ccc(Cl)c(Cl)c2)[C@@]2(COc3ccccc3C2=O)[C@@]12C(=O)Nc1ccccc12 (some centres not stated),79*,35,17,22,-11,-10
O=S(=O)(c1cccc2cccnc12)N1CCCCC1,-2,33,.,-1,-1,22
CCOc1ccc(Nc2nc(N)c([N+](=O)[O-])c(N3CCN(CC)CC3)n2)cc1,-1,-1,-6,0,0,-25
CCOc1ccc(C2=Nn3c(nnc3-c3ccccc3)SC2)cc1Cl,-5,17,0,2,11,22
CC(C)(C)C1c2[nH]c3ccccc3c2CCN1CCCn1cccn1 (configuration not stated),4,11,-6,0,1,3
O=C(Nc1nnc(-c2ccc(Cl)cc2)o1)Nc1ccccc1Cl,-6,17,-7,-1,11,6
CCOc1ccc(Nc2nc(N)c3ccccc3n2)cc1,60*,-5,.,-1,.,-3
O=C(COC(=O)CCN1C(=O)c2cccc([N+](=O)[O-])c2C1=O)NC1CCS(=O)(=O)C1 (configuration not stated),0,-41,-17,-2,-11,33
COc1ccccc1/C=N/NC(=O)C(=O)NCc1cccnc1,-8,27,-4,-1,4,1
O=C(CN1CCN(c2ccc(O)cc2)CC1)NC(c1ccccc1)c1ccccc1,5,8,5,0,69,114*
COc1ccc(-c2cc(C(F)(F)F)nc(NCc3cccs3)n2)cc1,74*,17,3,18,39,-2
Cc1cc(/C=C2\SC(=O)NC2=O)c(C)n1-c1ccc(N2CCOCC2)cc1,100*,27,9,6,-16,-2
O=C(O)c1ccc(N/N=C/c2ccc(-c3cc(Cl)ccc3Cl)o2)cc1,76*,-23,-8,6,15,7
Brc1ccc(C2C3=C(Nc4ncnn42)c2ccccc2OC3c2ccncc2)cc1 (configuration not stated),88*,29,-1,2,28,-19
Cc1ccc(NC2CCCN(C(=O)c3ccoc3C)C2)cc1C (configuration not stated),0,11,0,0,.,-8
O=C(CC1CC2CCC1C2)Nc1nc(-c2ccccn2)cs1 (configuration not stated),76*,22,14,-2,-1,87*
O=[N+]([O-])c1ccc(/C=[N+](\[O-])CCO)o1,84*,-11,.,-2,3,58
Cc1nc(N2CCCCC2)c2c(C)c(C(=O)Nc3ccc4c(c3)OCCO4)sc2n1,-4,12,9,-1,3,-1
Cc1ccc(C(C(=O)NCc2ccco2)N(C(=O)CNC(=O)c2cccs2)c2ccc(C)cc2)cc1 (configuration not stated),15,-5,-7,-1,-8,1
O=C(Cc1cccs1)N1CCN=C1SCc1ccc(F)cc1,1,-20,-14,-2,-2,0
O=C(CNc1ccc2ccccc2c1)NNC1=NCCC1,-10,5,1,0,-5,22
SMILES,SKKanGAS inh,Mdm2-MdmX inh,Beta apoptosis,MPTP inh,CSC inhib,Calb FLC
COc1cnc(-c2ccccn2)nc1Oc1ccc(Cl)cc1,-7,17,8,-1,17,-13
O=C(CSc1nnc(-c2ccncc2)n1-c1ccccc1)NC1CC1,26,12,-4,0,3,-4
COc1ccc(C(=O)NCC2CCCN2S(=O)(=O)c2cccs2)cc1 (configuration not stated),-3,-17,-5,-1,-7,17
CC(=O)Nc1ccc(-c2csc(NC(=O)Cc3cccc(F)c3)n2)cc1,-12,18,10,-3,90*,-4
COc1ccc(-c2nc3cnccn3c2NCc2ccccc2)cc1SC1CCCCC1,55*,20,10,1,43,24
O=C(CSc1ccc(F)cc1)Nc1ccccc1Br,0,-7,-5,0,-4,-2
COc1ccccc1NC(=O)c1ccccc1C(=O)Nc1ccccc1OC,-3,17,-4,0,4,-4
CC(C)c1ccc(S(=O)(=O)/N=C2/C=C(Sc3ncn[nH]3)C(=O)c3ccccc32)cc1,.,.,132*,1,105*,.
O=C(O)c1ccc(N=Nc2c(O)[nH]c3cc(Cl)ccc23)cc1,70*,-205,3,2,-31,1
COc1ccc(C(=O)NC(=S)N(C)C2CCCCC2)cc1Br,73*,37,12,1,21,11
O=C(Nc1ncc(Cc2ccc(SC(F)F)cc2)s1)c1ccccc1,82*,30,9,-1,68,-13
O=C(O)c1cccc(-c2ccc(/C=C3/SC(=Nc4ccccc4)N(Cc4cccnc4)C3=O)o2)c1,53*,-21,-11,2,10,2
C=CCn1c(O)c(N=NC(=S)Nc2ccc(OC)cc2)c2ccccc21,56*,.,12,3,26,108*
COc1ccc(C(=O)Nc2c3c(nn2-c2ccc([N+](=O)[O-])cc2)CS(=O)(=O)C3)cc1,52*,39,.,0,-6,6
COc1ccc(/C=C/c2nc(-c3ccccc3O)n(-c3ccccc3)n2)cc1,2,-3,0,4,12,2
COc1cc(OC)c(C(=O)NNC(=O)CN(C)S(=O)(=O)c2ccc(Cl)cc2)cc1OC,15,-12,-3,-3,-14,-1
Cc1ccc(NC(=O)CCC(=O)N2CCOCC2)nc1,0,0,-3,-1,.,5
Nc1ncnc(Sc2ccccc2)c1[N+](=O)[O-],-3,14,-23,-1,9,-9
Cc1cc(NC(=O)c2cc(-c3ccncc3)nc3ccccc23)ccc1Br,.,44,11,2,86*,.
Oc1ccccc1C=NNC(=S)NC1CC2C=CC1C2 (configuration not stated),.,.,.,27,.,.
CC(C)COc1ccc(C(=O)N/N=C/c2ccoc2)cc1,1,-6,-3,0,7,3
CCOC(=O)C1=C(Nc2ccccc2)CC(C)(O)C(C(=O)OCC)C1c1ccccc1 (configuration not stated),-17,0,-3,0,17,-10
COC(=O)C(NC(C)=O)(Nc1cccc(C)n1)C(F)(F)F (configuration not stated),-3,14,1,-1,-12,-17
CC(=O)c1c(C)oc2ccc(N(C(C)=O)S(=O)(=O)c3cccc4cccnc34)cc12,0,34,104*,3,4,-6
O=C(O)CN1C(=O)/C(=C\c2cc(Br)ccc2OCc2ccc(Cl)cc2Cl)SC1=S,105*,2,-4,4,108*,20

# Screening data from PubChem BioAssay.
